Screening data: PubChem, several laboratories
GLD-1 TGE inh – GLD-1/TGE RNA complex disruptors, primary screen, biochemical, fluorescence polarization; Female germline-specific tumor suppressor gld-1 (Caenorhabditis elegans), Q17339; purified GLD-1 + fluorescein TGE RNA; inhibition, % at 5.96 µM; hit rate 0.44% among 320,000; AID 2280, 2010;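 active = percent inhibition above a per-plate cutoff, the plate mean of test compounds plus 3 SD, cut at about 30% in these data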;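 also: 0% = DMSO wells with GLD-1 and probe and 100% = wells lacking GLD-1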
Bcl-xL primary – inhibitors of human Bcl-xL, primary screen, biochemical, fluorescence polarization, HTS; GST-Bcl-xL / FITC-Bim BH3 peptide fluorescence polarization; hit rate 0.7% among 320,000; inhibition, % at 10.9 µM; Bcl-2-like protein 1 (Homo sapiens), Q07817;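 active = inhibition above the mean of all tested compounds plus 3 SD, cutoff set per campaign, cut at about 30% in these data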;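 also: 0% = DMSO wells and 100% = unlabeled Bim-BH3 peptide competitor; inhibitors lower millipolarization by displacing the labeled peptide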
Target sequence (Q07817 whole entry, looked up): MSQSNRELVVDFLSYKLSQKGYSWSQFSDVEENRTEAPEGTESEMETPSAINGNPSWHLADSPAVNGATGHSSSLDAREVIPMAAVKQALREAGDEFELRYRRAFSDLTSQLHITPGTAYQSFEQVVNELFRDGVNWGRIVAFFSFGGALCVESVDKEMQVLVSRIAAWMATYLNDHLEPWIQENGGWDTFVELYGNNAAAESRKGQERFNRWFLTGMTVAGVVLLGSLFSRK
Mcl1-Noxa inh – Mcl-1/Noxa binding inhibitors, primary screen, biochemical, TR-FRET, 1536-well; Induced myeloid leukemia cell differentiation protein Mcl-1 (Homo sapiens), Q07820; TR-FRET Mcl-1/Noxa peptide binding, 2 h; inhibition, % at 21.7 µM; hit rate 1.5% among 220,000; AID 1022, 2008;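 active = compounds that cut the protein-peptide binding signal by more than 50% relative to plate controls in a single-dose test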;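 also: His-tagged Mcl-1 with rhodamine Noxa BH3 peptide and terbium anti-His antibody; 0% = Mcl-1 plus Noxa peptide wells and 100% = peptide-only wells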
MCL1-BIM inh – inhibitors of MCL1 binding to BIM-BH3, primary screen, biochemical, fluorescence polarization | GST-MCL1 / FITC-Bim-BH3 fluorescence polarization | inhibition, % at 10.9 µM | hit rate 0.68% among 320,000 | AID 2057, 2009;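 active = inhibition above the mean inhibition of all tested compounds plus 3 SD, set per campaign, cut at about 40% in these data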;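 also: 0% = DMSO wells and 100% = unlabeled Bim-BH3 peptide control; higher means more loss of mP so more displacement of Bim peptide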
Mcl1 Bid PPI – Mcl-1/Bid binding inhibitors, primary screen, biochemical, TR-FRET, 1536-well. Induced myeloid leukemia cell differentiation protein Mcl-1 (Homo sapiens), Q07820. TR-FRET Mcl-1/Bid-Dy647 peptide binding. inhibition, % at 21.7 µM. hit rate 0.97% among 220,000. AID 1021, 2008;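 active = compounds that cut the binding signal by more than half at the single screening dose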;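 also: His-tagged Mcl-1 with europium anti-His antibody binding Bid BH3 peptide; 0% = Mcl-1 plus peptide wells and 100% = peptide-only wells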
Mcl-1 Bim block – inhibitors of Bim peptide binding to Mcl-1, primary screen, biochemical, bead-based flow cytometry, multiplex; Induced myeloid leukemia cell differentiation protein Mcl-1 (Homo sapiens), Q07820; AID 1009, 2008; inhibition, % at 10 µM; Bim peptide-Mcl-1 binding; hit rate 0.1% among 190,000; in the data active = inhibition above about 40%;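 also: 0% = no compound tracer wells and 100% = peptide blocker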
Bcl-xL conf – Bcl-xL inhibitors blocking Bim BH3 binding, confirmation, counter-screen for MCL1 inhibitor project, biochemical, fluorescence polarization; inhibition, % at 10.9 µM; shares compounds with MCL1-BIM inh; hit rate 54% among 1,700; GST-Bcl-xL / FITC-Bim BH3 peptide FP binding;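 active = inhibition above a cutoff equal to the mean inhibition of all tested compounds plus 3 SD, cut at about 30% in these data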;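 also: 0% = DMSO wells and 100% = unlabeled Bim BH3 control peptide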
MCL1 BIM confirm – inhibitors of MCL1 binding to BIM-BH3, confirmation, biochemical, fluorescence polarization, triplicate; AID 2168, 2009; hit rate 61% among 1,700; shares compounds with MCL1-BIM inh; inhibition, % at 10.9 µM; GST-MCL1 / FITC-Bim-BH3 fluorescence polarization;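 active = inhibition above the average of all tested compounds plus 3 SD, cut at about 40% in these data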;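 also: 0% = DMSO wells and 100% = unlabeled Bim-BH3 control peptide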
* = called active by the depositor; / = no result given. Sampled rows, rich in hits. Any-hit rate of the full collection: about 2.3%.

SMILES | GLD-1 TGE inh | Bcl-xL primary | Mcl1-Noxa inh | MCL1-BIM inh | Mcl1 Bid PPI | Mcl-1 Bim block | Bcl-xL conf | MCL1 BIM confirm
O=C(Cc1cccs1)N=Nc1c(O)[nH]c2ccc(Br)cc12 | 6 | 10 | 44 | 4 | -4 | / | / | /
Cc1cc(C)n2nc(SCC(=O)c3cc(C)n(CC4CCCO4)c3C)nc2n1 (configuration not stated) | -2 | 0 | 18 | 1 | -74 | -2 | / | /
O=C1CCCC(=O)N1c1ccc(O)cc1 | -3 | 5 | 2 | 3 | -24 | -2 | / | /
CCN(c1ccccc1)S(=O)(=O)c1ccc(F)cc1 | 5 | 3 | 14 | 0 | 14 | -2 | / | /
Cc1cc(Nc2ccccc2C(=O)O)nc2nc3ccccc3c(=O)n12 | 2 | 3 | 9 | 7 | -18 | 0 | / | /
O=S(=O)(O)c1cccc2c(N=Nc3ccc(O)c4ncccc34)cccc12 | 8 | 27 | / | 72* | / | / | 34* | 82*
O=C(OCCN1C(=O)c2cccc3c(N4CCOCC4)ccc(c23)C1=O)c1ccc(Cl)cc1Cl | 73* | 39* | -151 | 63* | -26 | 10 | -3 | -2
O=C(Nc1ccccc1)c1ccc2nc(-c3ccco3)c(-c3ccco3)nc2c1 | 12 | 27 | 101* | 40* | 32 | 13 | 30 | 47*
COc1ccc(-c2csc(NC(=S)NC(=O)c3ccco3)n2)cc1Br | -6 | 2 | / | 4 | / | / | / | /
Cc1ccc(N2C(=O)[C@@H]3[C@H](C2=O)C2c4ccccc4C=CN2[C@@H]3C(=O)c2ccco2)cc1 (some centres not stated) | / | / | 26 | / | 11 | -5 | / | /
CN1C(=O)c2ccccc2NC(=O)[C@]12O[C@@H]2c1cccc(O)c1 | 26 | 62* | 16 | 65* | -96 | / | 56* | 69*
O=C(O)C1CN(c2ncccc2[N+](=O)[O-])C1 | 9 | 1 | 7 | -2 | -13 | 1 | / | /
O=c1cc(-c2ccccc2)c2ccc(O)cc2o1 | 11 | -4 | / | 0 | / | / | / | /
CCc1sc(C(C2C(=O)CC(C)(C)CC2=O)C2C(=O)CC(C)(C)CC2=O)cc1[N+](=O)[O-] | 8 | 16 | 48 | 43* | 33 | 5 | 15 | 57*
Cc1ccc(N(CC(=O)NC2CCCC2)C(=O)CNC(=O)c2cccs2)c(C)c1 | -1 | 6 | / | 7 | / | / | / | /
CCOC(=O)c1c(=O)n(O)c2ccc(OC)cc2[n+]1[O-] | 176* | 159* | 11 | 188* | 36 | -4 | 45* | 60*
Cc1ccc(C)n1Cc1ccc(C(=O)O)cc1 | 22 | 41* | 62* | 92* | -19 | 0 | 36* | 110*
CN1CCN(C(c2ccc(Br)cc2)c2cc(Cl)c3cccnc3c2O)CC1 (configuration not stated) | -2 | 20 | / | 40* | / | / | 47* | 106*
